PubChem BioAssay AID651815 (National Center for Advancing Translational Sciences (NCATS), 2012)
In all, about 2,100 compounds went through this assay and about 1,100 (52%) were called active. Another 29% or so got no clear call; they are omitted. Calls come from the whole dose curve; as a rule, active = well fitted inhibition curve with a large enough effect; inconclusive = small, poorly fitted or top-dose-only effect; inactive = no such curve, though single readings can be large or run the other way. The set was probably picked from earlier hits. Some of the results follow.

target: DNA dC->dU-editing enzyme APOBEC-3F (Homo sapiens) (UniProt Q8IUX4); assay: qHTS for inhibitors of Vif-A3F interactions: Cherry picks counterscreen; conditions: HeLa A3F-eYFP/Vif cells, eYFP fluorescence, 24 h; series mostly up to 46.1 µM; note: nearly all actives have a fitted effect of over 65% in size
Sequence (Q8IUX4 whole entry, looked up): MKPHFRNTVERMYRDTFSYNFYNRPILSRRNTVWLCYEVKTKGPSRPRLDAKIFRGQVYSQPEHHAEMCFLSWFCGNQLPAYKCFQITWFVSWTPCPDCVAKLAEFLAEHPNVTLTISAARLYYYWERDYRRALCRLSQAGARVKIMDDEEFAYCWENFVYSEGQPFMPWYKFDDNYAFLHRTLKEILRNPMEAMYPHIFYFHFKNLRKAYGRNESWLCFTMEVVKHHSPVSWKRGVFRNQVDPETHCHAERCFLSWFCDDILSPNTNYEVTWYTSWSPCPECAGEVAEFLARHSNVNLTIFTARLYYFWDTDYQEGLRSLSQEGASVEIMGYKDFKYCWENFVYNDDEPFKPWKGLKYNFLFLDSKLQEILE
From the text: The recent discovery and characterization of host restriction factors, which provide a potent defense to invading retroviruses, has provided new targets for antiviral drug development. APOBEC3G (A3G) and APOBEC3F (A3F) are potent cytidine deaminases that block HIV-1 replication; HIV-1 expresses the Vif protein, which counteracts A3G and A3F by binding to them and inducing their proteasomal degradation. The Vif-A3G and Vif-A3F interactions provide two potential targets for development of small molecules which can interfere with the ability of Vif to degrade A3G or A3F. […] To identify inhibitors that can interfere with Vif mediated degradation of A3G and A3F, we have developed Hela cell lines that stably express A3G or A3F tagged with eYFP at the C-terminal end (A3G-eYFP or A3F-eYFP, respectively) and Vif. In the absence of an inhibitor, Vif induces degradation of A3G-eYFP and A3F-eYFP, and the cells are not fluorescent. In the presence of an inhibitor, it is expected that Vif will be unable to degrade A3G-eYFP and/or A3F-eYFP, resulting in an increase in yellow fluorescence. In this counterscreen assay, Vif A3F was screened against the cherry picks ordered from the MLSMR. NIH Chemical Genomics Center [NCGC] NIH Molecular Libraries Probe Centers Network [MLPCN] MLPCN Grant: MH093245 Assay Submitter (PI): Vinay Pathak, National Cancer Institute
A3F-Vif cells were harvested from T225 flask and resuspended in phenol free OPTI-MEM medium with 5% FBS. Then 5 uL of 140,000 cells/mL resuspended cells was dispensed into each well of low base Aurora COC 1,536-well plates (black walled, clear bottom) using a Multidrop Combi dispenser. After overnight culture at 37 deg C with 5% CO2, a total of 23 nL of compounds at 5 selected concentrations from the NPC or positive control (2 mM stock of MG132) in DMSO was transferred to each well of the assay plate using a pintool (Kalypsys, San Diego, CA), and the plates were further incubated at 37 deg C with 5% CO2 for 24 hours. After that, the plates were measured on Acumen Explorer (TTP Lab Tech). The fluorescence was detected by 488 nm/Ex and […].
Potency is the fitted concentration of half-maximal effect.

Structure (SMILES) | Potency
CCOC(=O)c1c(-c2ccc(OC)cc2)csc1/N=C/C1C(=O)CCCC1=O | inactive
COc1ccc(/C=N\NC(=O)c2ccccc2F)cc1COc1ccc(F)cc1F | 2.23 µM (active)
O=C(COc1ccccc1)NC(=S)Nc1cccc2c(O)cccc12 | inactive
COc1ccccc1-c1cc(C(=O)NN)[nH]n1 | inactive
Cc1cc(/C=C2\NC(=S)N(C)C2=O)ccc1N1CCCC1 | 2.5 µM (active)
COc1ccccc1N=C(C)C1=C(O)CC(c2ccccc2)CC1=O (configuration not stated) | 0.994 µM (active)
N=c1n(CC(=O)c2ccc([N+](=O)[O-])cc2)c2ccccc2n1Cc1ccccc1 | 20.6 µM (active)
CCOC(=O)Cc1csc(NC(=O)c2sc3nc4c(C)cc(C)cc4cc3c2N)n1 | 16.4 µM (active)
CCCOc1ccc2cc(C(=O)NCc3ccccc3)c(=O)oc2c1 | inactive
COc1ccc2nc(NC(=S)NC(=O)c3ccco3)sc2c1 | inactive
Nc1c(C(=O)c2ccccc2)sc2nsc(SCCN3CCCC3)c12 | 14 µM (active)
Cc1ccc(C2NC(=O)c3ccccc3N2)s1 (configuration not stated) | 17.7 µM (active)
Cc1ccnc(NC(=S)NC(=O)/C=C/c2ccco2)c1 | 11.2 µM (active)
Cc1ccc(C=NNC(=O)c2cc(-c3cccnc3)nc3ccccc23)o1 | 8.86 µM (active)
O=C(O)c1ccc(NS(=O)(=O)c2cccc(C(=O)Nc3ccccc3[N+](=O)[O-])c2)cc1 | inactive
O=c1c(O)c(-c2cccs2)oc2ccccc12 | 2.59 µM (active)
Cc1ccc2nc(/C(C#N)=C/c3ccc(-c4ccc(C(=O)OC(C)C)cc4)o3)[nH]c2c1 | 8.2 µM (active)
CN1CCC(OC(=O)c2cc3cc(Cl)cc(Cl)c3oc2=O)CC1 | inactive
Clc1ccsc1-c1csc(-c2cccnc2)n1 | 15.8 µM (active)
Cc1ccc2nc(-c3ccccn3)c(NC3CCCC3)n2c1 | inactive
Cc1cccc(/C=C/C(=O)c2ccc([N+](=O)[O-])o2)c1 | 4.98 µM (active)
COc1ccccc1-c1c(C#N)c(N)nc2c1CCc1ccccc1-2 | 3.14 µM (active)
C/C(CCc1ccc2c(c1)OCO2)=N\NC(=S)NC(C)C | inactive

Structure (SMILES) | Potency
CC(C)(C)OC(=O)NC(Cc1ccccc1)C(=O)N1CCC(C(=O)NCC(=O)Nc2ccc(F)cc2)CC1 (configuration not stated) | 23.1 µM (active)
Cc1cc(C)cc(NC(=O)Cn2c(=O)oc3cc(S(=O)(=O)N4CCC(C)CC4)ccc32)c1 | 12.5 µM (active)
O=Nc1ccc(O)c2ncccc12 | inactive
CCSc1nnc(-c2sc3nnc(-c4ccccc4)c(-c4ccccc4)c3c2N)o1 | 4.11 µM (active)
c1ccc(-c2nccc(-c3ccc4c(c3)OCO4)n2)cc1 | 5.59 µM (active)
C[C@@H]1O[C@@H](O[C@@H]2C(=O)c3c(O)cc(O)cc3O[C@H]2c2ccc(O)c(O)c2)[C@H](O)[C@H](O)[C@H]1O | inactive
COc1cc(/C=N\Nc2ccc([N+](=O)[O-])cc2)ccc1OCC(=O)Nc1ccc(C)c(C)c1 | 0.651 µM (active)
COc1ccc(C(C)(O)c2nc(-c3ccccc3OC)cs2)cc1 (configuration not stated) | 12.5 µM (active)
COc1cc(/C=C/c2ccnc3ccccc23)ccc1N(C)C | 23.1 µM (active)
COc1cc(SC)ccc1C(=O)N1CCN(c2ccccc2OC)CC1 | 3.53 µM (active)
COc1cc(C2C3=C(COC3=O)Oc3cc4c(cc32)OCO4)ccc1OC(C)=O (configuration not stated) | 3.14 µM (active)
O=C1S/C(=C/c2ccc(N3CCOCC3)o2)C(=O)N1Cc1ccc(F)cc1 | 5.59 µM (active)
Cc1cc(N2CCCC2)ccc1/C=C1\NC(=S)N(C)C1=O | 2.91 µM (active)
O=C1COc2ccc(C(=O)CSc3nc4ccccc4c(=O)n3-c3ccc(Cl)c(Cl)c3)cc2N1 | 23.1 µM (active)
CC1(C)Cc2nc3sc4c(SCC(=O)NCc5ccco5)ncnc4c3cc2CO1 | 5.59 µM (active)
CC[n+]1ccccc1/C=C/c1ccc(N(C)C)cc1 | 23.1 µM (active)
O=C(COC(=O)C12CC3CC(CC(Cl)(C3)C1)C2)N1CCCCC1 | inactive
Cc1c(/C=N\NC(=O)c2cc3ccccc3o2)c2ccccc2n1C | 5.59 µM (active)
Cc1ccc(/C=N/NC(=O)c2ccc3ccccc3c2)s1 | 2.23 µM (active)
Cc1ccnc(NC(=O)Nc2ccc3c(c2)N(C)C(=O)CS3)c1 | 23.1 µM (active)
O=C(N/N=C/c1ccc2c(c1)OCO2)c1cc(-c2ccco2)nc2ccccc12 | 12.5 µM (active)
CC(=O)Nc1ccc(C2=CC(=O)C[C@H](c3ccc(Cl)cc3)C2)cc1 | 20.6 µM (active)
COc1ccc(-n2nc3c(N4CCCC(C(=O)NCCc5ccccc5C)C4)nnc(C)c3c2C)cc1 (configuration not stated) | 25.9 µM (active)

Structure (SMILES) | Potency
CCOC(=O)c1cnc(-n2nc(C)cc2C)nc1NNc1nc(-c2ccccc2)cc(-c2ccccc2)n1 | inactive
CCOc1cc(/C=C2\N=C(SC(C)C(N)=O)N(c3ccc(OC(F)F)cc3)C2=O)ccc1O (configuration not stated) | 4.44 µM (active)
CCCn1c(CN2CCN(C(=O)OCC)CC2)nc2cc(NC(=O)C(C)C)ccc21 | 12.5 µM (active)
N#CC1=C(N)Oc2cc(N)ccc2C1c1cccc(Br)c1 (configuration not stated) | 1.98 µM (active)
COc1cc(Cl)c(C)cc1Nc1nc2ccccc2nc1NS(=O)(=O)c1ccccc1 | 1.46 µM (active)
S=C(NC1CCCCC1)N(CCc1ccccc1)CCc1ccccc1 | inactive
CN(C)c1ccc2ccc3cccc4ccc1c2c34 | 13 µM (active)
O=C(Nc1ccc(Cl)cn1)c1cccc(S(=O)(=O)N2CCCCCC2)c1 | inactive
Cc1cc(/C=C/c2ccnc3ccccc23)ccc1N(C)C | 10.3 µM (active)
N#Cc1c(C(F)(F)F)cc(-c2ccco2)nc1SCc1ccccn1 | 16.4 µM (active)
Cc1cc(C(=O)N/N=C/c2ccc3c(c2)OCO3)c2ccccc2n1 | 4.44 µM (active)
Cn1c(=O)c2cc(NC(=O)Cc3cccc4ccccc34)ccc2n1-c1ccccc1 | 7.04 µM (active)
O=C(NCc1cc(C(F)(F)F)ccc1Cl)c1cccc2c1C(=O)c1ccc(N3CCOCC3)cc1S2(=O)=O | 18.4 µM (active)
C/C(=N/Nc1ccc([N+](=O)[O-])cc1)c1c[nH]c2ccccc12 | inactive
COc1ccc(NC(=O)c2c(Cl)n(C)c3ccccc23)cc1 | 14 µM (active)
Nc1c(C(=O)Nc2nccs2)sc2nc(-c3cccs3)cc(C(F)(F)F)c12 | 11.2 µM (active)
Cc1ccc(/C=N/NC(=O)c2nc3nc(C)cc(C)n3n2)cc1 | inactive
CCCN1C=CC(=CC=C(C#N)C#N)C=C1 | 17.7 µM (active)
ClCC1NCC(c2ccccc2Cl)c2c1[nH]c1ccccc21 (configuration not stated) | inactive
N#C/C(=C\c1ccc(-c2ccc(C(=O)O)cc2)o1)c1nc2ccccc2[nH]1 | 2.59 µM (active)
CCOc1ccccc1N1CC(c2nc3ccccc3n2Cc2c(C)cc(C)cc2C)CC1=O (configuration not stated) | inactive
COCc1ccc(O)c2ncccc12 | inactive
COc1ccc(C(=O)C(C)[n+]2ccc(C)c3ccccc32)cc1[N+](=O)[O-] (configuration not stated) | inactive

Structure (SMILES) | Potency
CSc1nc2ccccc2cc1/C=C(\C#N)c1cccc(C)c1 | 11.2 µM (active)
CN(C)c1ccc(/C=C(/C#N)C(=O)Nc2nc3c(s2)CCN(Cc2ccccc2)C3)cc1 | 0.314 µM (active)
Cc1ccc(/C(C#N)=C\c2ccc(N3CCOCC3)o2)cc1 | 15.8 µM (active)
O=C(N=c1ccn(-c2nc3ccccc3nc2NS(=O)(=O)c2ccc(Cl)cc2)cc1)c1cccs1 | 16.4 µM (active)
Nc1c(C(=O)Nc2nc3ccccc3s2)sc2nc(-c3cccs3)ccc12 | 18.4 µM (active)
CCOC(=O)N1CCN(C(=O)c2ccccc2-c2ccccc2)CC1 | 2.8 µM (active)
Nc1ccc(/C=C/c2cc(Cl)nc3ccccc23)cc1 | 23.1 µM (active)
O=c1c2ccccc2sc2ccc(NCCCN3CCOCC3)cc12 | 16.4 µM (active)
COc1ccc(Cl)cc1NC(=O)CN(C)CC(=O)Nc1ccccc1N1CCOCC1 | 3.53 µM (active)
Cc1c(Cl)cccc1-c1ccc(/C=C(\C#N)c2nc3ccccc3[nH]2)o1 | 16.4 µM (active)
CCOc1ccc(Cn2c3ccc(OC)cc3c3nc4ccccc4nc32)cc1 | 18.4 µM (active)
CCc1c(C)nc(SCC(=O)c2cccs2)c(C#N)c1C | inactive
NNC(=O)c1oc2nc(-c3ccccc3)cc(-c3ccco3)c2c1N | 16.4 µM (active)
Cc1cc(C)cc(NC(=O)Cn2cc(C(=O)C3CCCCC3)c3ccccc32)c1 | 16.4 µM (active)
COC(=O)c1sc(N)c(C(=O)OC)c1COC(=O)c1c(C)noc1C | 4.44 µM (active)
C=CCN=c1scc(-c2ccc(F)cc2)n1/N=C/c1ccccn1 | inactive
CCOC(=O)c1cc(-c2ccccc2C)n(CC2CC(c3ccc(OC)cc3)=NO2)n1 (configuration not stated) | inactive
CN(/N=C/c1ccc(-c2ccc([N+](=O)[O-])cc2)o1)c1ccccc1 | 1.46 µM (active)
CCCN(C(=O)CSc1n[nH]c(-c2ccc(OC)cc2)n1)c1c(N)n(Cc2ccccc2)c(=O)[nH]c1=O | inactive
c1ccc(Nc2nc(-c3ccccn3)cs2)cc1 | inactive
COc1ccc(NC(=O)C2(C)Cc3c(-c4cccc(NC(C)=O)c4)ccnc3O2)cc1 (configuration not stated) | 2.8 µM (active)
COc1ccccc1OCC(=O)NNC(=O)Nc1ccc(Cl)cc1 | 15.8 µM (active)
Cc1ccc(-c2nc(SCCOc3ccccc3C)n3[nH]c(=O)cc3n2)cc1 | inactive
